# The supplement of paper PMC8726507
# Values without a mark were called inactive.
# Test system: Plasmodium falciparum NF54-HGL (transmission to Anopheles stephensi)
# Assay: percentage of barcode signal found in uninfected mosquitoes (transmission-blocking activity); higher = stronger blocking of transmission to mosquito, active = 80 or more
# Settings: 10 µM; gametocyte preincubation time 24 h; readout time post-feed 8 days
# Description: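 The mixture was fed to Anopheles stephensi in 96-well plates as blood meals tagged with DNA-barcoded Asaia bacteria. Eight days later, mosquitoes were classed infected or uninfected by luminescence (mean + 5 SD of unfed controls). Barcodes were quantified by Luminex MagPlex-TAG in the pooled uninfected and infected Asaia cultures, background-corrected, and the score is % of barcode signal in uninfected mosquitoes = 100*Iu/(Iu+Ii).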
row,SMILES,percentage of barcode signal found in uninfected mosquitoes
1,N=C(N)c1ccc(OCCCCCOc2ccc(C(=N)N)cc2)cc1,77.2%
2,Nc1ncnc2c1ncn2C[C@@H](O)[C@@H](O)C(=O)O,39.9%
3,O=C(NCc1ccco1)N1CCN(Cc2ccc(Cl)s2)CC1,0.794%
4,Cc1ncc(-c2ccnc(Nc3ccc(S(C)(=O)=O)cc3)n2)n1C(C)C,82.6% (active)
5,CS(=O)(=O)c1ccccc1C(=O)N(Cc1ccccc1)c1ccccc1,5.09%
6,CCCS(=O)(=O)N1CCC(CO)(Cc2ccccc2C(F)(F)F)CC1,39.3%
7,COc1ccc(C2(C(=O)Nc3ccc(Br)cc3)CCCC2)cc1,15.2%
8,O=C(CCC1CCCCC1)Nc1cccc(-c2nnc(-c3ccco3)o2)c1,67.5%
9,O[C@@H](c1cc(C(F)(F)F)nc2c(C(F)(F)F)cccc12)[C@H]1CCCCN1,43.2%
10,CN(C)c1cc(NC(=O)Nc2ccccc2)c2ccccc2n1,88.3% (active)
11,CCn1cnc2c(Nc3cc(F)cc(F)c3)nc(C#N)nc21,33.6%
12,CCc1c(C)nc(-n2nc(C)cc2NC(=O)c2ccccc2SC)[nH]c1=O,53.6%
13,COc1cccc2c(C)nc(N=C(N)N)nc12,24.9%
14,Cc1ccc2oc(-c3cc(NC(=O)Cc4ccccc4)ccc3Cl)nc2c1,24%
15,CC1CS(=O)(=O)CCN1/N=C/c1ccc([N+](=O)[O-])o1 (stereo not drawn),91.3% (active)
16,Cc1ccc2c(c1C)NC(=O)C21NN=C(c2ccccc2)S1 (stereo not drawn),77%
17,Cc1ccc(NC(=O)CC2COc3ccccc3O2)cc1Cl (stereo not drawn),38.8%
18,CO[C@@H](C(=O)N1Cc2[nH]nc(NC(=O)c3ccc(N4CCN(C)CC4)cc3)c2C1)c1ccccc1,68.7%

# Same assay, conditions: 20 µM; gametocyte preincubation time 24 h; readout time post-feed 8 days
row,SMILES,percentage of barcode signal found in uninfected mosquitoes
1,COc1ccc(-c2cnc3cnc(-c4cccc(OC(C)C)c4)cn23)cc1,-0.618%
2,COc1cccc(-n2nnnc2S(C)(=O)=O)c1,70.1%
3,COc1cc(OC)cc(C(=O)NCC2Cc3cc(Cl)cc(-c4ccncc4)c3O2)c1 (stereo not drawn),1.01%
4,Clc1ccc(-n2cc(COc3ccnc4ccccc34)nn2)cc1,34.4%
5,O=C(Nc1ccccc1)c1ccc(-c2cc3ccncc3cc2OC2CCNCC2)s1,82.7% (active)
6,O=C(Nc1cccc(Cl)c1)c1cnc(N2CCN(c3ccncc3)CC2)c(Cl)c1,56%
7,Cc1cc(C)c2cc(C(=O)NC3CCCCCCC3)[nH]c2c1,0.265%
8,C[C@H](C(N)=O)N1CCCC[C@H]1c1ccc(OCc2cccc(F)c2)cc1,25%
9,O=C(NCCc1ccn(-c2ccccc2)n1)C1CCCCC1,3.62%
10,COc1ccc(C(=N)N)cc1-c1cn(-c2ccc(C(=N)N)cc2)nn1,2.56%
11,O=C(NCc1cc(Cl)cc(Cl)c1)c1c(C(F)(F)F)nc2ccccn12,20%
12,CCC(NC(=O)c1ccccc1NC(=O)c1ccc(C)cc1)C(=O)OC (stereo not drawn),95.2% (active)
13,FC(F)(F)c1cc(NCCc2ccccc2)nc(-c2ccccn2)n1,62.2%
14,COc1cccc(NC(=O)c2c(NC(=O)c3cccnc3)sc3c2CCC3)c1,34.2%
15,CC(C(=O)N1CCCC1)N1CCN(S(=O)(=O)c2ccc(C(C)(C)C)cc2)CC1 (stereo not drawn),0.922%
16,Nc1ccc(C(=O)Nc2ccc(-c3nc4ccccc4o3)cc2)cc1,-0.842%
17,COc1cc(C(F)(F)F)nc2ccc(C)c(N)c12,-0.0386%
18,O=C(NCCN1CCCC1)c1cc(NCCN2CCOCC2)nc2ccc(Cl)cc12,88% (active)
19,OC[C@H]1O[C@@H](n2c3ccc(Cl)cc3c3c(-c4cc5ccccc5o4)ncnc32)C(O)[C@H]1O (stereo partly drawn),8.88%
20,c1cncc(NCc2ccc(-c3cc4ccncc4cc3OC3CCNCC3)s2)c1,99.4% (active)
